Laboratory results from PubChem BioAssay (Tox21).
Records with an inconclusive call do not appear. Where a call stands in place of a potency, no number is given. The source made the active and inactive calls. Calls follow the shape of the full dose curve.

Experiment: p53 small molecule agonists, cell-based qHTS assay with human liver microsomes: qHTS cell viability counter screen (AID 1963579); also: nearly all actives have a fitted effect of over 45% in size
Settings: p53RE-bla HCT-116 viability, ATP luminescence, 16 h, HLM; series mostly up to 66 µM
Description: National Center for Advancing Translational Sciences [NCATS]
Division of Preclinical Innovation [DPI]
U.S. Environmental Protection Agency [EPA]
National Institutes of Environmental Health Sciences [NIEHS]
National Toxicology Program [NTP]
U.S. Food and Drug Administration [FDA]
p53, a tumor suppressor protein, is activated following cellular insult, including DNA damage and other cellular stresses. The activation of p53 regulates cell fate by inducing DNA repair, cell cycle arrest, apoptosis, or cellular senescence. The activation of p53, therefore, is a good indicator of DNA damage and other cellular stresses. […] The activation of the reporter gene under culture conditions can be detected by fluorescence intensity. This cell line was used to screen the Tox21 10K compound library in the condition of presence of human liver microsomes and to identify agonists that activate the p53 signaling pathway after in vitro metabolic activation (Ooka et al., Archive of Toxicology 96:1975-1987, 2022).
Tox21 Assay Protocol Summary:
The p53RE-bla cells were dispensed at 4,000cells/3ul/well in 1536-well black-clear bottom plates. After the assay plates were incubated at 37 C, 5% CO2 incubator for 5 hours, 23 nL of compounds dissolved in DMSO, positive controls or DMSO only was transferred to the assay plate. Following compound addition, 3 uL of human liver microsomes (XenoTech, Kansas City, KS) at final concentration of 0.5 mg/mL and 1uL of B-Nicotinamide adenine dinucleotide 2'-phosphate (NADPH) at final concentration of 0.5 mg/mL were transferred to the assay plate. The plates were incubated at 37 C for 16 hours. 1 uL of LiveBLAzer detection mixture was added to each well and the plates were incubated at room temperature in the dark for 2 h. Fluorescence intensity at 460 and 530 nm emission and 405 nm excitation were measured by an Envision plate reader. For cell viability readout that measures cytotoxicity, 4 ul/well of CellTiter-Glo reagent was added into the assay plates using a Flying Reagent Dispenser. After 30 min incubation at room temperature, the luminescence intensity in the plates was measured using a ViewLux plate reader.
Potency is read from the fitted curve at half-maximal effect.

Structure (SMILES) | Potency
CC(=O)OC1(c2ccccc2)CCN(CCc2ccccc2)CC1 | inactive
CN(C1CCCCC1)C1CCCCC1 | inactive
C[C@H]1CC[C@@H]2[C@@H](C)[C@H]3[C@H](C[C@H]4[C@@H]5CC=C6CC(O[C@@H]7O[C@H](CO)[C@H](O)[C@H](O[C@@H]8O[C@H](CO)[C@@H](O)[C@H](O)[C@H]8O)[C@H]7O[C@H]7O[C@@H](C)[C@H](O)[C@@H](O)[C@H]7O)CC[C@]6(C)[C@H]5CC[C@]34C)N2C1 (stereo not given in full) | inactive
CC(=O)C(Cl)(Cl)Cl | inactive
N[C@@H](Cc1ccc(Oc2cc(I)c(O)c(I)c2)c(I)c1)C(=O)O | inactive
COP(=S)(OC)Oc1ccc([N+](=O)[O-])cc1Cl | inactive
C=CC(=O)OCCCCOC(=O)C=C | inactive
C[N+](C)(C)CC1CO1 (stereo not given) | inactive
CC(O)C(=O)[O][Hg][c]1ccccc1 (stereo not given) | 3.63 µM (active)
CC(C)=CC1C(C(=O)OCc2coc(Cc3ccccc3)c2)C1(C)C (stereo not given) | inactive
CCOC(=O)NC(C)(C)Cc1ccc(Cl)cc1 | inactive
Oc1cccc(Cl)c1Cl | inactive
CC(Cc1ccc2c(c1)OCO2)NO (stereo not given) | inactive
Cc1ccccc1C(=O)Nc1cccc(OC(C)C)c1 | inactive
CC(C)N(Cc1ccccc1)C(=O)C(C)(C)C | inactive
CN(C)CCc1c[nH]c2cccc(O)c12 | inactive
N#CNC#N | inactive
Cc1c([N+](=O)[O-])cc2c(c1[N+](=O)[O-])C(C)(C)CC2(C)C | inactive
OCCBr | inactive
N#CC(C#N)=NNc1cccc(Cl)c1 | 5.13 µM (active)

Structure (SMILES) | Potency
CCOP(=S)(OCC)SCn1nnc2ccccc2c1=O | inactive
COC1=CC(=O)O[C@@H](/C=C/c2ccc3c(c2)OCO3)C1 | inactive
Nc1ccc(Sc2ccc(N)cc2)cc1 | inactive
NNCCO | inactive
CCOP(=S)(OCC)OC(Cl)C(Cl)(Cl)Cl (stereo not given) | inactive
C[C@]12CC[C@H]3[C@@H](CCC4=CC(=O)CC[C@@H]43)[C@@H]1CC[C@@H]2OC(=O)CCc1ccco1 | inactive
C=CC(=O)OCCN(C)C | inactive
COP(=S)(OC)Oc1cc(Cl)c(Br)cc1Cl | 45.8 µM (active)
CNC(=O)Oc1cc(C)c(N(C)C)c(C)c1 | inactive
O=C(CCCN1CCC2(CC1)C(=O)NCN2c1ccccc1)c1ccc(F)cc1 | inactive
[Cl-].[Cl-].[Sn+2] | inactive
CSSC | inactive
C=CC[C@]1(O)CC[C@H]2[C@@H]3CCC4=CC(=O)CCC4=C3C=C[C@@]21C | inactive
CC(C)C(Br)C(=O)NC(N)=O (stereo not given) | inactive
CSC(=O)c1c(C(F)F)nc(C(F)(F)F)c(C(=O)SC)c1CC(C)C | inactive
CN1[C@@H]2CC[C@H]1CC(O)C2 (stereo not given in full) | inactive
N#Cc1c[nH]cc1-c1cccc2c1OC(F)(F)O2 | inactive
O=C(O)/C=C/C(=O)O | inactive
CCOC(=O)N(C)C(=O)CSP(=S)(OCC)OCC | inactive
O=c1oc2ccccc2c(O)c1Cc1c(O)c2ccccc2oc1=O | inactive
